MOR-DOR ag: agonists of human mu-delta opioid receptor heterodimerization; P35372+P41143; cells, OPRM1-OPRD1 heterodimerization, luminescence; activation, % at 9.3 µM; actives 0.3% (n = 340,000); AID 504326; in the data active = activation above about 18%
MOR-DOR inv ag: mu-delta opioid heterodimer inverse agonism. cell-based MOR-DOR heterodimer luminescence. inhibition, % at 9.3 µM. actives 0.21% (n = 340,000). AID 504357; in the data active = inhibition above about 22%, passing the limit was not always enough
HTR5A inv ctr: HTR5A inverse agonism, opioid heterodimer counter-screen. inhibition, % at 9.3 µM. P47898. HTR5A cell line, luminescence. actives 0.083% (n = 340,000); in the data active = inhibition mostly above about 23%, no sharp cut-off; inactive = mostly below about 18%
Target sequence (P47898 whole entry, looked up): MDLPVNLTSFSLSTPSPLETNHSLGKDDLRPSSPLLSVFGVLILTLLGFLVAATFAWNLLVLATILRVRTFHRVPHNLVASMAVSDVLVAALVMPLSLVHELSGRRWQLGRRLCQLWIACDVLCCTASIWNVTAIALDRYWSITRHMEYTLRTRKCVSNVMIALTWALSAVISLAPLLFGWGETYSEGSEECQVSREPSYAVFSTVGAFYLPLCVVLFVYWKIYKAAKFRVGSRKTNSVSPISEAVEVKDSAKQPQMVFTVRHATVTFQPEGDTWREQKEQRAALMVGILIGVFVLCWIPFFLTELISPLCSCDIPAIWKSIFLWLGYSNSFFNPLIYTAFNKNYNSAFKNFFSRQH
HTR5A ag: counter-screen for OPRM1-OPRD1 agonists: human HTR5A agonism; P47898; HTR5A agonist assay, luminescence, cell-based; actives 0.61% (n = 340,000); activation, % at 9.3 µM; AID 504692; in the data active = activation mostly above about 9.5%, no sharp cut-off; inactive = mostly below about 7.6%
m5-HT2A agonist: agonists of mouse serotonin 5-HT2A receptor (HTR2A). P35363. CHO-K1 mHTR2A beta-arrestin complementation, luminescence; percent of 30 µM serotonin response. activation, % at 7.6 µM. actives 0.66% (n = 360,000). AID 624169;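 active = activation above a run cutoff, the mean activation of all tested compounds plus 3 SD, cut at about 14% in these data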
HGIII-sPLA2 inh: Blocks human group III sPLA2 activity. Q9NZ20. QFRET BODIPY PC-A2 liposome hydrolysis, fluorescence. inhibition, % at 12.2 µM. actives 0.56% (n = 370,000). AID 743126;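 active = inhibition above mean plus 3 SD of compounds lying within the high and low control bounds, cut at about 19% in these data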
hGIII sPLA2 conf: human GIII-sPLA2 inhibition, confirmation; inhibition, % at 12.2 µM; shares compounds with HGIII-sPLA2 inh; actives 34% (n = 2,000); recombinant hGIII-sPLA2, BODIPY PC-A2 QFRET fluorescence; AID 743280;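 active = mean inhibition across triplicates above the hit cutoff set in the earlier primary screen, cut at about 19% in these data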
535nm interf: counter-screen for HGIII-sPLA2 inhibitors: 535nm fluorescence interference | BODIPY FL product fluorescence interference, QFRET | inhibition, % at 12.2 µM | shares compounds with HGIII-sPLA2 inh | AID 743282 | actives 8.5% (n = 2,000);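 active = average inhibition above the solvent-only control mean plus 3 SD, cut at about 6% in these data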
535nm interf DR: counter-screen for HGIII-sPLA2 inhibitors: 535nm fluorescence interference, dose response. shares compounds with HGIII-sPLA2 inh. BODIPY FL product fluorescence interference, cell-free. IC50, µM. 240 tested, under 10 active;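 active = IC50 at or below 10 µM; inactive = IC50 above 10 µM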
Of the large screens only hits and unclear results are named; the others gave an inactive call (follow-up assays come after a bar, where shown). Shown are actives, neighbours in structure and some others; about 2.2% of the full set was active somewhere.

C[C@@H]1CN([C@H](C)CO)C(=O)CCCn2nncc2CO[C@H]1CN(C)Cc1cccc2c1OCCCO2	none (no result: MOR-DOR ag, MOR-DOR inv ag, HTR5A inv ctr, HTR5A ag)
COc1cccc(NC(=O)Nc2c(-c3ccc(C(F)(F)F)cc3)nc3ncccn23)c1	none (no result: MOR-DOR ag, MOR-DOR inv ag, HTR5A inv ctr, HTR5A ag, m5-HT2A agonist)
CC(C)Oc1ccc(C(=O)Nc2ccc(N(C)C)cc2)cc1	HGIII-sPLA2 inh 19.4 | hGIII sPLA2 conf inactive | 535nm interf inactive
O=C(Cc1noc2ccccc12)NNC(=S)Nc1ccc(Cl)cc1	HGIII-sPLA2 inh 28.8 | hGIII sPLA2 conf 25.6 | 535nm interf inactive
CCN(CC)c1ccc(N=Nc2nn(C)c(C)c2[N+](=O)[O-])cc1	HGIII-sPLA2 inh 22.7 | hGIII sPLA2 conf 39.3 | 535nm interf inactive | 535nm interf DR inactive
CN1OC[C@@H]2CN(C(=O)c3ccc([N+](=O)[O-])cc3)[C@H](c3ccccc3Br)C[C@@H]21	none (no result: MOR-DOR ag, MOR-DOR inv ag, HTR5A inv ctr, HTR5A ag, m5-HT2A agonist)
COc1ccccc1NC(=O)CCN1CCCCCC1	none
Cn1c(=O)c(=O)n(C)c2cc(N3CCCCC3)c(NS(=O)(=O)c3ccc([N+](=O)[O-])cc3)cc21	HGIII-sPLA2 inh 21 | hGIII sPLA2 conf inactive | 535nm interf inactive
Cc1cccc(-n2c3nc(=O)[nH]c(=O)c-3cc3cc([N+](=O)[O-])ccc32)c1	HGIII-sPLA2 inh 25.2 | hGIII sPLA2 conf 19.5 | 535nm interf 6.6
COc1ccc2[nH]c3c(c2c1)CCN[C@]31C(=O)N(Cc2cn(Cc3ccccc3)nn2)c2ccc(F)cc21	none (no result: MOR-DOR ag, MOR-DOR inv ag, HTR5A inv ctr, HTR5A ag, m5-HT2A agonist)
Cc1ccc(C(=O)N(C)[C@H]2C[C@H]3c4[nH]c5c(-c6cccc(C)c6)cccc5c4CCN3C[C@H]2[C@H](C)O)cc1	none (no result: MOR-DOR ag, MOR-DOR inv ag, HTR5A inv ctr, HTR5A ag, m5-HT2A agonist)
CCCC[C@@H]1C(=O)N2N=Cc3cc4ccccc4cc3[C@H]2N2N=Cc3cc4ccccc4cc3[C@@H]12	none (no result: MOR-DOR ag, MOR-DOR inv ag, HTR5A inv ctr, HTR5A ag, m5-HT2A agonist)
Cc1ccc(-c2cc(C#N)c3n(c2=O)CCC3)cc1	none (no result: MOR-DOR ag, MOR-DOR inv ag, HTR5A inv ctr, HTR5A ag, m5-HT2A agonist)
COc1cccc(N2CC(=O)Nc3c(oc4nc(-c5ccccc5)cc(C)c34)C2=O)c1	HGIII-sPLA2 inh 19.7 | hGIII sPLA2 conf inactive | 535nm interf inactive
O=C(NC(=S)N1CCN(c2ccc(C(F)(F)F)cc2[N+](=O)[O-])CC1)c1cccs1	HGIII-sPLA2 inh 31.2 | hGIII sPLA2 conf 46.9 | 535nm interf 9.5
O=C1Nc2ccccc2/C1=N\N1CCOCC1	none
Cc1ccc(NC(=S)c2ccc(N(C)C)cc2)cc1	HGIII-sPLA2 inh 24.9 | hGIII sPLA2 conf inactive | 535nm interf inactive
O=C(CN1CCN(Cc2ccccc2Cl)CC1)N/N=C\c1ccccc1F	none (no result: MOR-DOR ag, MOR-DOR inv ag, HTR5A inv ctr, HTR5A ag, m5-HT2A agonist)
CC1=C(C(=O)Nc2ccccc2C)C(c2ccc(C)o2)C2=C(CCCC2=O)N1 (stereo not given)	none
CCOC(=O)c1sc(NNC(=O)c2ccc(C)cc2)nc1C	none
COC(=O)c1ccc(CCc2cc(O)c(Br)cc2O)cc1	HGIII-sPLA2 inh 29.9 | hGIII sPLA2 conf inactive | 535nm interf inactive
Cc1cc(C)c(C)c(N=Nc2nc3ccccc3n2C)c1C	HGIII-sPLA2 inh 20.5 | hGIII sPLA2 conf 39.2 | 535nm interf inactive | 535nm interf DR inactive
Cc1ccc(NC(=O)CSc2nnc3c(n2)[nH]c2ccccc23)cc1	none
Cn1c(COc2ccccc2O)[n+](C)c2ccccc21	none
CN(C)c1ccc(N=Nc2ccccc2C(=O)OCC(=O)NC2CCCC2)cc1	HGIII-sPLA2 inh 20 | hGIII sPLA2 conf 24 | 535nm interf inactive
COc1ccc(C(=S)Nc2ccc(N(C)C)cc2)cc1	HGIII-sPLA2 inh 23.0 | hGIII sPLA2 conf 26.4 | 535nm interf inactive
COC(=O)C1=C(C)N(Cc2ccc(F)cc2)C(=S)NC1c1cccc(OC)c1 (stereo not given)	none (no result: MOR-DOR ag, MOR-DOR inv ag, HTR5A inv ctr, HTR5A ag, m5-HT2A agonist)
